High-throughput results as filed in PubChem BioAssay.
Giardia FBPA inh = inhibitors of Giardia lamblia fructose-1,6-bisphosphate aldolase; A8B2U2; purified Giardia FBPA; Potency, µM (highest dose often 59.6 µM), for inactives: at the top dose activity, negative = inhibition, actives largely listed as inhibitors; 0.71% of 290,000 active; further: potency means the concentration at half of the fitted maximal effect; on the % scale 0 is the no-effect control and ±100 the full control effect; nearly all actives have a fitted effect of over 55% in size
Target sequence (A8B2U2 whole entry, looked up): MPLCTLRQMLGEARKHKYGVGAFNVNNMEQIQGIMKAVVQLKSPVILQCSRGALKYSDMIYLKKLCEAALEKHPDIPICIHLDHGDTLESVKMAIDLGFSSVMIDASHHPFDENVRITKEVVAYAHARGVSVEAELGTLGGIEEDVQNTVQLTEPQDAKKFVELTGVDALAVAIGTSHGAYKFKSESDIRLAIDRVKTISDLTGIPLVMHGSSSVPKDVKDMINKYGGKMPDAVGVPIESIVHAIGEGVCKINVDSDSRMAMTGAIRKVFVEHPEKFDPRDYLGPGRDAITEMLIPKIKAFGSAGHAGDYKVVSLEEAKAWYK
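Giardia FBPA (40 nM reagent) was preincubated 10 min at RT with compound (up to 57.5 uM final), then substrate plus GAPDH/TPI/NAD/arsenate coupling system with diaphorase/resazurin was added; resorufin fluorescence (525/598 nm) was read after 20 min.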
NS1 inh = inhibitors of influenza NS1 protein function; 0.4% of 270,000 active; Potency, µM (series often up to 46.1 µM), inactives show at the highest dose activity, positive = more growth; AID 2326; calls by dose curve; further: potency means the concentration at half of the fitted maximal effect; actives are rising curves; nearly all actives have a fitted effect of over 50% in size
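Compounds were scored for reversing the slow growth caused by influenza A NS1 in S. cerevisiae, measured by optical density at 600 nm. Assay medium contained 2% galactose at pH 6.0; NS1-free yeast of the same strain were the positive control.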
LmPK inh = LmPK (Leishmania mexicana) enzyme inhibition; Q27686; purified LmPK, Kinase-Glo ATP luminescence, 1 h; Potency, µM (top dose mostly 57.5 µM), without a hit: at the highest dose activity change, negative = inhibition, actives largely listed as inhibitors; 0.37% of 290,000 active; AID 1721; further: potency means the concentration at half of the fitted maximal effect; on the % scale 0 is the no-effect control and ±100 the full control effect
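Screened at intermediate enzyme activity to detect both inhibitors and activators: LmPK at 0.1 nM, with a 0.5 nM enzyme column as activation reference. PEP 0.5 mM, ADP 0.1 mM; ATP detected by luminescence after 1 h.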
Shiga inhibitor = Shiga toxin inhibition; Vero cells, Shiga toxin protein synthesis inhibition reporter; inhibition, % at 38.7 µM; 9.2% of 290,000 active; AID 2315; in the data active means inhibition mostly above about 28%, no sharp cut-off; inactive means mostly below about 43%; further: 0% is about no effect
Cycloheximide cs = counter-screen for Shiga toxin inhibitors: cycloheximide protein synthesis inhibition | cell reporter, cycloheximide protein synthesis inhibition counterscreen | 12% of 300,000 active | max response, %; in the data active means max response mostly above about 13%, no sharp cut-off; inactive means mostly below about 14%; further: read at 38.3 µM for the half of the compounds with a filed dose; 0% is about no effect
Starred values were filed as active, the others as inactive; u = inconclusive; x = not tested or not shown; + = active, no number; [ ] = another dose, or the depositor's remark. This is a sample that favours compounds with a hit; in the whole collection about 14% have one here. Unless noted, the call rests on the fitted dose curve; in most records, active means well fitted curve in the direction sought with a large enough effect; inconclusive means small, poorly fitted or top-dose-only effect, or another doubt; inactive means no such curve, though single readings can be large; an effect the other way counts as inactive or inconclusive.

SMILES	Giardia FBPA inh	NS1 inh	LmPK inh	Shiga inhibitor	Cycloheximide cs
COc1ccc(NC(=O)c2cc(C)nn2-c2ccccc2)cc1	1%	-3%	2%	58*	37*
COc1ccc(-c2nn(-c3ccccc3)cc2/C=N/Nc2cccc(C(=O)O)c2)cc1	-5%	x	1%	108*	56*
Cc1nc(SCc2c(F)cccc2Cl)n[nH]1	-12%	-7%	2%	24	15*
Cc1ccccc1/C=C/C(=O)N1CCOCC1	4%	1%	-26%	66*	31*
O=C(CSc1nc2ccccc2c(=O)n1NC(=O)c1ccccc1)c1ccc(Cl)cc1	3%	u	5%	98*	34*
C=CCNC(=O)CN(Cc1ccccc1)S(=O)(=O)c1ccccc1	-2%	11%	2%	-12	-2
NC1=NC(=O)C(Cc2ccc(Br)cc2)S1 (stereo unspecified)	x	15%	-13%	-7	-3
CCOC(=O)CN1C(=O)N(CC(=O)OCC)C(c2ccccc2)(c2ccccc2)C1=O	4%	-2%	-2%	-7	-8
Cn1c(-c2ccccc2)cnc1NCc1cc(Cl)ccc1O	u	-20%	-2%	18	17*
COc1ccc(C(=O)N2CCC3(CCN(C(=O)Nc4cccc(F)c4)CC3)CC2)cc1	-1%	x	x	x	x
COc1ccc(-c2cc(C(=O)NCCCn3ccnc3)no2)cc1OC	3%	8%	-2%	-9	-2
CC(=O)c1ccc(NC(=O)CC(C)S(=O)(=O)c2ccc3c(c2)CCN3C(C)=O)cc1 (stereo unspecified)	x	3%	7%	-2	-2
Cc1cc2oc(=O)cc(CN(C)Cc3cccc(F)c3)c2cc1Cl	9%	-3%	0%	3	-2
O=C(c1cc2cc(Br)ccc2o1)N1CCN(c2ccccc2)CC1	x	2%	-2%	78*	51*
Cc1cccc(NC(=O)Nc2ccncc2)c1	-1%	x	-14%	49	3
CC(=O)c1cccc(NC(=S)NCCC2=CCCCC2)c1	-6%	-11%	-4%	47*	33*
CCOc1ccc(NC(=S)Nc2ccc(OCC)cc2)cc1	2%	0%	-8%	24	-2
COCCNC(=S)N1CCC(NC(=O)Nc2ccc(C)cc2)CC1	7%	1%	0%	-10	9
Cc1ccc2c(c1)N(CC(=O)N1CCN(c3nc4ccccc4s3)CC1)C(=O)C(C)O2 (stereo unspecified)	0%	-5%	2%	72	8
O=C(O)c1ccc(NC(=S)Nc2ccccc2)cc1	-3%	11%	-4%	-14	16*
O=C(c1ccco1)N1CCC2(CC1)CCN(c1cccc(-c3ccccc3)c1)CC2	1%	x	x	x	x
COc1ccc(-c2nnc(SCC(=O)N3CCCC3)o2)cc1	1%	6%	-1%	67*	33*
CC(N)=NCCCC[C@@H](N)C(=O)O	-2%	-2%	x	x	x
Cc1noc(C)c1C(=O)N1CCC2(CCCN(C(=O)Nc3ccccc3)C2)CC1	10%	x	x	x	x
COc1cc(/C=N/NC(=O)c2cccc(N3CCCC3=O)c2)ccc1O	x	-1%	-1%	46	24*
SMILES	Giardia FBPA inh	NS1 inh	LmPK inh	Shiga inhibitor	Cycloheximide cs
CSC(=S)N/N=C/c1ccccc1	0%	x	-8%	27*	25*
Cc1ccc(NC(=O)C(NC2CCCc3ccccc32)c2ccccc2)c([N+](=O)[O-])c1 (stereo unspecified)	-24%	10%	-4%	+	22*
CCCn1c(O)c2ccc(C(=O)N=NC(=O)c3cccnc3)cc2c1O	3%	-2%	0%	-26	1
CCCS(=O)(=O)c1ncc(Cl)c(C(=O)N(Cc2ccccc2)Cc2ccco2)n1	x	x	x	-11	-15
CC(C)(C)c1ccc(C(=O)N2CCCC2c2cccs2)cc1 (stereo unspecified)	21%	-36%	-6%	3	-2
CC(C)(C)c1cc(S(=O)(=O)CCc2ccncc2)cc(C(C)(C)C)c1F	10%	9%	12%	-8	2
Nc1ccc(C(=O)c2cccs2)cc1	1%	-3%	0%	36	11
Cc1ccsc1/C=C1/SC(=O)N(CC(=O)N2CCOCC2)C1=O	1%	-14%	4%	70	25*
Cc1ccc(CSc2nnc(C)c(=O)n2N)cc1	1%	-3%	-4%	5	12*
CCCn1ncc(CN2CCC(C(=O)Nc3cccc(-c4cccc(F)c4)c3)CC2)c1C	3%	5%	0%	-10	-5
COCCC(=O)N1CCC(Oc2ccc(C(=O)NC3CCOC(C)(C)C3)cc2)CC1 (stereo unspecified)	2%	4%	-1%	-5	-2
COc1ccc(Cc2nc3ccc(C(=O)N4CCCCC4CCO)cc3o2)cc1 (stereo unspecified)	-5%	-8%	-2%	16	24
O=c1cc(CNc2ccc(Br)cc2)nc2sccn12	-8%	0%	1%	56*	28*
COc1ccc2c(c1)CCc1c(C(=O)N3CCCCCC3)noc1-2	-12%	-62%	1%	114*	46*
Cn1c(N)c(C(=O)Nc2ccccc2F)sc1=S	-6%	-4%	-1%	25	9.0*
O=C(Cc1ccc(Cl)cc1)c1ccc(O)cc1	9%	-4%	-8%	110*	48*
Cn1c(=O)c(-c2ccc(Cl)cc2)nc2cnc(Oc3ccccc3)nc21	5%	x	x	x	x
Cc1ccccc1N=C/C=C1/C=C(c2ccccc2)OC(C)(C)O1	-2%	-18%	5%	-49	8
COC(=O)c1c(C)noc1-c1ccc(Cl)cc1	3%	-1%	0%	-3	-3
COCCC(=O)N1CCCC(C(=O)c2ccc(Oc3ccccc3)cc2)C1 (stereo unspecified)	-9%	-4%	0%	-17	14
Cc1cc(Br)ccc1OCC(=O)NNC(=O)C(=O)Nc1ccccc1	-2%	-4%	8%	50*	13
COc1ccc(C(=O)Nc2ccc3c(c2)OCCO3)cc1Br	-2%	4%	5%	34*	19*
O=C(Nc1cccc(-c2cn3c(n2)SCC3)c1)c1ccc2c(c1)OCO2	-10%	x	-2%	116*	31
CCc1nnc(NC(=O)C23CC4CC(CC(C4)C2)C3)s1	7%	0%	-1%	56*	24*
C/C(N)=C(/C#N)C(=O)CSc1nnc(-c2ccccc2)n1C	5%	-2%	1%	24	-2
O=[N+]([O-])c1cccc(-c2cc3ccccc3[nH]2)c1	1%	-28%	-3%	23	27*
Cc1c(C(=O)NCc2ccccn2)sc2nc(-c3ccccc3)cn12	0%	-95%	-1%	20*	29*
COc1cccc(CNc2ccc3c(c2)CCC3)c1	u	1%	2%	153*	118*
